Screens deposited in PubChem by National Center for Advancing Translational Sciences (NCATS).
SMN2 splice up: qHTS Assay for Enhancers of SMN2 Splice Variant Expression; HEK293 SMN2-luciferase splicing reporter, luminescence, 30-36 h; Potency, µM (titrated, usually from 46.1 µM), inactives show at the top dose activity change, positive = activation, most hits filed as activators; 210,000 tested, 2.8% active; also: % of control where 0% means no effect; nearly all actives have a fitted effect of over 55% in size
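HEK293 cells carry an SMN2 […]–luciferase reporter in which exon 7 inclusion puts luciferase in frame. Cells were plated 10-12 h before compound addition, then incubated 30-36 h at 37C. ONE-Glo luminescence was read; sodium butyrate at 4.5 mM final served as control.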
ELG1 genotoxic: qHTS screen for small molecules that induce genotoxicity in human embryonic kidney (HEK293T) cells expressing luciferase-tagged ELG1. HEK293T ELG1-luciferase reporter, luminescence, 16 h. Potency, µM (highest dose often 46 µM), without a hit: at the highest dose activity change, positive = activation, actives largely listed as activators. 330,000 tested, 1.3% active. AID 504466, 2011; also: % of control where 0% means no effect; nearly all actives have a fitted effect of over 60% in size
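After overnight (16 hr) compound treatment at 37 °C, ELG1-luciferase HEK293T cells were lysed with ONE-Glo; luminescence quantified 30 min later at room temperature.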
FLuc modulator: qHTS profiling assay for firefly luciferase inhibitor/activator using purifed enzyme and Km concentrations of substrates (counterscreen for miR-21 project). Luciferin 4-monooxygenase (Photinus pyralis), P08659. purified FLuc, Km substrates, luminescence inhibition. Potency, µM (series often up to 57.5 µM), without a hit: at the highest dose activity change, negative = inhibition, usual class: inhibitors. 360,000 tested, 6.9% active. AID 588342, 2011;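 also: plate controls were vehicle for no effect and reference inhibitor for full effect; nearly all actives have a fitted effect of over 55% in size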
Target sequence (P08659 whole entry, looked up): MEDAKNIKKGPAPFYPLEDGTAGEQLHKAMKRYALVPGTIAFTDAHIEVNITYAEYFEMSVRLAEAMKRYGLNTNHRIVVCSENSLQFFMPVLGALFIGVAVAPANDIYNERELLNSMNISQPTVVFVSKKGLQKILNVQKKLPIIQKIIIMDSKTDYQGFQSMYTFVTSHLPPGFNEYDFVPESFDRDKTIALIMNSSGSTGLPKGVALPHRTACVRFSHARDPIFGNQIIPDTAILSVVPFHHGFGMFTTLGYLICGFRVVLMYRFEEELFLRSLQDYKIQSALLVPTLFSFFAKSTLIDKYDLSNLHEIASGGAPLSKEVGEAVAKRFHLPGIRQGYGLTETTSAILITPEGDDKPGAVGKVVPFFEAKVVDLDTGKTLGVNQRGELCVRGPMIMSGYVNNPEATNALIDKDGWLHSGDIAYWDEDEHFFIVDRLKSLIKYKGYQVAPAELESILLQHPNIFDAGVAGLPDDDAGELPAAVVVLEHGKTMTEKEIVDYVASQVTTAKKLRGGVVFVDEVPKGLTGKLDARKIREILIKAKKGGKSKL
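Purified P. pyralis luciferase, 10 nM final, with Km-level 10 uM D-luciferin and 10 uM ATP in 50 mM Tris acetate pH 7.5, 10 mM Mg acetate, 0.01% Tween-20, 0.05% BSA; 6-point qHTS titration about 60 µM downward; luminescence read.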
Rab9 promoter act: qHTS Assay for Rab9 Promoter Activators. Potency, µM (highest dose often 9.22 µM), for the others: top-dose activation, negative = inhibition, hits mostly activators. Huh7 Rab9 promoter-luciferase reporter, luminescence, 24 h. 320,000 tested, 2.8% active; also: % of control where 0% means no effect; nearly all actives have a fitted effect of over 60% in size
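Cell-based reporter: Huh7 stable for Rab9 promoter-driven luciferase, plated in reduced-serum medium with 10% FBS at 1500 cells/well, compound-treated 24 h at 37 °C, luminescence read after 10 min reagent.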
NPC1 promoter act: qHTS Assay for NPC1 Promoter Activators | Huh7 NPC1 promoter luciferase reporter, 24 h | Potency, µM (series often up to 9.22 µM), for inactives: at the top dose activation, usual class: activators | 320,000 tested, 2.4% active; also: % of control where 0% means no effect; nearly all actives have a fitted effect of over 60% in size
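Luminescence read-out of NPC1 promoter-driven luciferase in stably transfected Huh7 cells; compounds delivered in DMSO and left 24 h at 37C, 5% CO2, qHTS titration format.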
Luc counter: Counterscreen for Luciferase (Kinase-Glo TM) Inhibition; Kinase-Glo luciferase, ATP luminescence, 8 min; Potency, µM (top dose mostly 38.3 µM), without a hit: at the highest dose activity change, negative = inhibition, hits mostly inhibitors; 200,000 tested, 0.28% active; also: % is scaled to controls: 0 for no effect and ±100 for the full control effect; nearly all actives have a fitted effect of over 60% in size
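Compound is pinned into ATP-containing buffer (10 uM ATP, imidazole pH 7.2, 7 mM MgCl2). Kinase-Glo luciferase reagent is then added. Light output is recorded following an 8-min room-temperature incubation.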
Starred values were filed as active, the others as inactive; ? = inconclusive; · = not tested or not shown; [ ] = dose if it differs, or a comment. Only some compounds are listed: those with a hit (about 7.3% of all), similar ones and a draw of the others. Calls follow the shape of the dose curve; as a rule, active = well fitted curve in the direction sought with a large enough effect; inconclusive = small, poorly fitted or top-dose-only effect, or another doubt; inactive = no such curve, though single readings can be large; an effect the other way counts as inactive or inconclusive. Potency is read from the fitted curve at half-maximal effect.

SMILES | SMN2 splice up | ELG1 genotoxic | FLuc modulator | Rab9 promoter act | NPC1 promoter act | Luc counter
CS(=O)(=O)c1ccc2nc(NC(=O)C3COc4ccccc4O3)sc2c1 (centres undefined) | · | 6% | 11µM* | 22% | 26% | ·
O=C(NCCc1cn2ccccc2n1)c1ccccc1F | -14% | 1% | 2% | 0% | 0% | -2%
COc1ccc(/C=N/OC(=O)Nc2ccc(Cl)cc2)c(OC)c1 | · | 15% | 12µM* | 14% | 3% | ·
CN(C)c1ccc(Nc2nc3ccccc3n3nnnc23)cc1 | -9% | · | 6.7µM* | · | · | ·
O=c1c(=O)n(-c2ccc(F)c(F)c2)ccn1Cc1ccc(F)cc1Cl | · | · | 2% | · | · | ·
CCCCSc1nnc(-c2c[nH]c3ccccc23)n1C | -9% | ? | 15µM* | ? | ? | -4%
COc1ccc(C(=O)Nc2cccc(C(=O)N3CCCCC3)c2)cc1 | · | 2% | 15µM* | 11% | 14% | ·
Cn1cnnc1SCC(=O)Nc1ccc2nc(SCc3ccccc3Cl)sc2c1 | -13% | 5% | 17µM* | 26% | 16% | -3%
Cc1sc(=NC(=O)c2ccco2)n(C)c1-c1ccc(Cl)cc1 | 24% | 11% | 5.4µM* | 2.8µM* | 2.5µM* | 7%
COc1cccc2cc(CC(=O)c3cc(C)ccc3C)c(=O)oc12 | · | -3% | 15µM* | 23% | 25% | ·
CCOCN(C(=O)CSc1nc2ccccc2[nH]1)c1c(C)cccc1CC | -15% | · | -10% | · | · | ·
CNc1ncc(C(=O)c2ccc(Br)cc2)s1 | 16µM* | ? | 12µM* | 2µM* | 2.8µM* | 0%
OC[C@@H](O)CNc1ncnc2ccccc12 | -13%[9.22 µM] | · | · | · | · | -4%[7.66 µM]
COc1ccc(C(=O)Nc2nc3n(n2)C(c2ccc(F)cc2)C=C(c2ccc(Cl)cc2)N3)cc1 (centres undefined) | · | · | -14% | · | · | ·
C=CC[C@@](C(C)=O)(C(=O)OC)C(NC(=O)OC(C)(C)C)c1ccccc1 (some centres undefined) | 15% | · | · | · | · | 0%
COc1cccc(/C=N/NC(=S)NC2CC3CC2C2C=CCC32)c1O (centres undefined) | · | 7% | 5.4µM* | -2% | 0% | ·
CCOc1ccc(/C=C2\SC(=S)N(CC(=O)NCCCN3CCOCC3)C2=O)cc1 | · | -8% | 3µM* | 19% | 1% | ·
NC(=O)COC(=O)c1c2c(nc3ccccc13)CCCC2 | 2% | -10% | -4% | 6% | -6% | 4%
CCn1cc(/C=N\NC(=O)c2csc3ccccc23)c(C)n1 | -11% | 29% | ? | 9% | 1% | 1%
O=C(/C=C/c1ccc(F)cc1)N1CCN(c2ncccn2)CC1 | 6% | -11% | ? | 9% | 12% | 1%
Cc1ccc(C(=O)NC2CCCCC2)cc1 | 14µM* | 30% | 21µM* | 2.5µM* | 2.8µM* | -3%
O=C(COC(=O)/C=C/c1ccccc1)Nc1cccnc1Cl | · | 0% | ? | 9% | 5% | ·
CCn1c(=O)n(CC)c2cc(N3CCCCC3)c(NC(=O)Nc3ccccc3Cl)cc21 | · | · | 0% | · | · | ·
COC(=O)c1ccc(OCC2c3cc(OC)c(OC)cc3CCN2C(=O)COc2ccc(Cl)cc2)cc1 (centres undefined) | · | · | -2% | · | · | ·
COc1ccc(C(=O)/C=C(\C)Nc2ccc(NC(C)=O)cc2)cc1 | -17% | 4% | ? | 2.8µM* | ? | -1%
SMILES | SMN2 splice up | ELG1 genotoxic | FLuc modulator | Rab9 promoter act | NPC1 promoter act | Luc counter
COc1ccc(/C=C2/CC/C(=C\c3ccc(OC)c(OC)c3OC)C2=O)c(OC)c1OC | -27% | 10% | 5% | -3% | -5% | 2%
COc1cccc(NC(=O)Cn2c(=O)n(CCCCC(=O)NCc3ccccc3Cl)c(=O)c3ccccc32)c1 | 4% | · | 1% | · | · | ·
Cc1ccc(-c2cc(C(=O)N3N=C(C(F)F)CC3(O)C(F)F)c3ccccc3n2)cc1C (centres undefined) | 8% | -3% | 7.6µM* | 1% | 16% | 0%
COc1ccc2occ(C(=O)c3ccccc3)c2c1 | ? | ? | 13µM* | ? | 30% | -5%
Cc1ccc(NC(=O)c2ccc3c(c2)OCO3)cc1Cl | · | ? | 2.7µM* | 0.79µM* | 0.56µM* | ·
Cc1ccc(NC(=O)COc2ccc3oc4c(c3c2)CCCC4)nc1 | 0% | 3% | 10%[2.3 µM] | -1% | 0% | -5%
CCOC(=O)c1cc2c(nc1N)CC(C)(CC)OC2 (centres undefined) | ? | 13µM* | ? | 3.2µM* | ? | -4%
CCc1cccc(C)c1NC(=O)C(CC)Sc1nc2ccncc2[nH]1 (centres undefined) | -15% | · | -10% | · | · | ·
CCc1nc2c(sc3nc4c(cc32)COC(C)(C)C4)c(=O)n1Cc1ccccc1 | -34% | -5% | -10% | -13% | -6% | -1%
O=C(COC(=O)c1ccccc1)NCCC1=CCCCC1 | -5% | 0% | 15µM* | 1% | -1% | 1%
CCOc1ccc(CCNC(=O)CCN2N=C(c3ccc(OC)cc3)CCC2=O)cc1OCC | · | · | -7% | · | · | ·
CC1=NOC(=O)/C1=C\c1ccc(-c2ccc(Br)cc2C(=O)O)o1 | · | 3% | ? | -3% | 0% | ·
CCOC(=O)c1sc(N/N=C/c2ccc(N(C)C)cc2)nc1C | · | 13% | 11µM* | ? | 25% | ·
COc1ccccc1OCCn1c(NC(=O)c2ccccc2Cl)nc2ccccc21 | -4% | · | -17% | · | · | ·
O=C(/C=C/c1ccc(Cl)c(Cl)c1)NC1=NCCS1 | 15% | 18% | ? | 2.2µM* | 2.8µM* | 4%
Cc1ccc(N=Cc2ccc(N(C)C)cc2)cc1C | -6% | -1% | 0.95µM* | -2% | -3% | 0%
CSc1cccc(NC(=O)C2CCN(S(=O)(=O)c3ccc4c(c3)CCCN4C(=O)C3CCC3)CC2)c1 | · | · | -8% | · | · | ·
Fc1ccccc1-c1nc(-c2ccncc2)no1 | · | ? | 8.5µM* | 1.8µM* | 1.8µM* | ·
CCS(=O)(=O)c1nc2ccccc2n1CC(=O)Nc1ccccc1C(=O)OC | 0% | · | 2% | · | · | ·
O=C(O)[C@H]1[C@H]2C[C@H]3c4[nH]c5ccccc5c4CCN3C[C@@H]2CC[C@@H]1O | · | · | · | · | · | -1%
CN(C)c1ccc(CNC(=O)c2ccc(NC(=O)c3nsc4ccccc34)cc2)cc1 | · | · | 2.7µM* | · | · | ·
c1ccc(Nc2nc(-c3ccncc3)cs2)cc1 | ? | 15% | ? | 4% | 0% | -2%
